Screening results from PubChem BioAssay.
HSV replic up = increases HSV replication in cells; HSV replication augmentation in cells, fold increase; maximum fold increase; actives 0.005% (n = 220,000); AID 1956; in the data active = maximum fold increase above about 1.5; tested in PC3 cells
Yeast superoxide = caloric restriction mimetics inhibiting age-related superoxide in yeast; S. cerevisiae aged cells, superoxide DHE fluorescence; active compounds read low; superoxide response (% of plate mean), % at 10 µM; actives 0.18% (n = 330,000);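 active = superoxide response under a set limit, about three screen SD below normal, cut at about 65% in these data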;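 also: yeast aged for seven days with compound at 30 °C before DHE staining; 100% = average MFI of all compound-treated wells on the plate with controls excluded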
pCIP destab = lowers stability of the mouse p/CIP coactivator protein. Q05BA5. F442A p/CIP-EGFP cells, EGFP fluorescence, 16 h. decrease of EGFP signal, % at 10 µM. actives 0.01% (n = 290,000);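 active = EGFP signal decrease of at least 30% at 10 µM or well 3 SD below plate mean, unless failing retest; inactive = the rest, including hits failing retest or dose response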
H9c2 protect = protects H9c2 cardiomyocytes from peroxide injury; H2O2 injury protection, ATPLite, 2 h; protection from H2O2 cell death, % at 20 µM; actives 0.63% (n = 360,000); AID 588492;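 active = compounds giving at least 50% protection of heart cells from peroxide-induced death in the single-dose screen, raw or plate-pattern-corrected value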;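 also: 0% = DMSO wells with peroxide and 100% = DMSO wells without peroxide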
V-ATPase pH = alters yeast V-ATPase proton transport; S. cerevisiae, pHLuorin cytosolic pH fluorescence; response, % at 10 µM; actives 0.37% (n = 350,000); AID 504577; in the data active = response mostly above about 7.3%, no sharp cut-off; inactive = mostly below about 5.4%; also: actives read high
beta cell repl = MIN6 beta-cell proliferation induction; actives 0.29% (n = 330,000); MIN6 cells proliferation, ATPlite luminescence, 48 h; cells starved in 0.2% serum; 100% = growth in 10% serum; proliferation, % at 10 µM;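 active = compounds whose signal lies at least 3.5 SD above the mean of all wells on their plate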;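 also: 0% = DMSO-treated cells in low-serum medium and 100% = 10% serum control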
Superoxide pick = confirmation of caloric restriction mimetics inhibiting yeast age-related superoxide | S. cerevisiae aging, superoxide DHE fluorescence; active compounds read low | actives 1% (n = 850) | AID 434994 | superoxide response (% of plate), % at 10 µM | shares compounds with Yeast superoxide;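 active = superoxide signal below 65% of the plate average of sample wells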;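 also: cells aged with compound for 7 days at 30 degrees C before staining; 100% equals mean DHE fluorescence of all compound wells on the plate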
DHE fluor count = compound alters DHE oxidation or fluorescence in yeast; shares compounds with Yeast superoxide; S. cerevisiae BY4741, flow cytometry; active compounds read low; fluorescence response, % at 10 µM; 850 tested, under 10 active; AID 435000;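 active = fluorescence response below 15%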;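 also: percent of the mean fluorescence averaged over all compound wells on the plate; lower means stronger quenching of DHE signal or ROS scavenging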
Active calls of the source: *; i = inactive; x = not tested or not shown. Most compounds without a hit are left out; they make up all but 1.4% or so of the library.

SMILES | HSV replic up | Yeast superoxide | pCIP destab | H9c2 protect | V-ATPase pH | beta cell repl | Superoxide pick | DHE fluor count
COc1ccc(N2CCN(C(=O)c3ccc(C)cc3Cl)CC2)cc1 | i | 95 | -12 | -2 | 0 | -1 | 97 | 91
O=C(Cc1ccc(Cl)cc1)Nc1cc(S(=O)(=O)N2CCOCC2)ccc1N1CCCC1 | i | 101 | 12 | 2 | -1 | -3 | 134 | 122
N#CCc1nn(-c2ccccc2)c2ncnc(N)c12 | i | 88 | 2 | -1 | -3 | 2 | 102 | 103
COc1ccc(C2(SCC(N)C(=O)O)c3ccccc3-c3ccccc32)cc1 (configuration not stated) | x | x | x | 4 | 9 | x | x | x
C=C(C)CNC(=S)NNC(=O)CCn1c2cc(Cl)ccc2c2ccc(Cl)cc21 | i | 109 | 3 | 0 | -1 | -6 | 94 | 90
COc1cc(C(=O)c2ccccc2C(=O)O)c(OC)c2c1CCCC2 | x | x | x | 5 | -81 | x | x | x
COc1cc(C)c(/C=C(\C#N)C(=O)Nc2cccc(C)c2)cc1C(C)C | i | 50* | -5 | -11 | -3 | -3 | 102 | 95
CCc1ccc(OCCCC(=O)Nc2ccc(S(=O)(=O)Nc3cc(C)nc(C)n3)cc2)cc1 | x | 95 | -4 | -5 | -3 | -3 | x | x
COc1ccc(CNS(=O)(=O)c2ccc3oc(C(=O)O)c(C)c3c2)cc1 | i | 63* | 12 | 0 | 1 | -3 | 100 | 121
OCCN(CCO)c1ccc(C(c2ccc(Cl)cc2)c2ccc(N(CCO)CCO)cc2Cl)c(Cl)c1 | i | 62* | -12 | 14 | -1 | -4 | 95 | 97
Cc1cc(-c2nnc(CCC(=O)N3CCN(Cc4cccnc4)CC3)o2)c(C)o1 | i | 91 | -20 | 6 | 2 | -3 | x | x
Cc1ccccc1OCC(=O)OCn1nnc2ccccc2c1=O | i | 65* | 0 | 8 | 1 | -4 | 109 | 102
CCOc1ccc(N=Nc2c(=O)[nH]n3c(C)cc(C)nc23)cc1 | i | 52* | -5 | 6 | -1 | 0 | 100 | 110
COC(=O)c1ccc(NC(=O)CN2CCN(c3ccccn3)CC2)cc1 | i | 94 | -14 | 4 | -2 | -3 | 123 | 110
Cc1ccccc1NC(=O)CSc1ccc(-c2ccc(-n3cccn3)cc2)nn1 | x | 119 | x | -6 | -6 | -5 | 99 | 96
N#Cc1ccc(NC(=O)CCc2nc3ccccc3s2)cc1 | i | 97 | -6 | 1 | -2 | 0 | x | x
Cc1cc(C)c(S(=O)(=O)N(C)CC(=O)NC2CCCC2)c(C)c1 | i | 101 | -2 | -3 | -2 | -1 | x | x
CCOc1ccc(CCNC(=O)CCc2nc3ccccc3[nH]2)cc1OCC | i | 105 | 3 | -1 | 0 | 0 | x | x
CCCN(CCC)CC(O)Cn1c2ccccc2c2ccccc21 (configuration not stated) | i | 80 | 1 | -4 | 1 | -4 | 97 | 94
Cc1ccccc1NC(=O)CSc1nnnn1C | i | 60* | -5 | 7 | 0 | 1 | 101 | 94
N#CCSc1ccc(-c2nc3ccccc3[nH]2)cn1 | i | 97 | -1 | -14 | 1 | -3 | x | x
Cc1ccc(-c2nnc(Nc3ccc4c(c3)OCO4)c3ccccc23)cc1S(=O)(=O)NC(C)C | i | 103 | 3 | 1 | -1 | -3 | 100 | 92
C=C(C)CNC(=S)NNC(=O)CCn1c2ccc(Cl)cc2c2cc(Cl)ccc21 | i | 106 | -2 | -2 | 4 | -6 | 108 | 90
Cc1cccc(N(C)S(=O)(=O)c2ccc3[nH]cc(C(=O)N4CCOCC4)c(=O)c3c2)c1 | i | 102 | 10 | 4 | 2 | 0 | x | x
NC1=C(c2ccccc2)C(=O)NC1=O | x | 37* | 2 | 4 | -2 | -1 | 99 | 106
SMILES | HSV replic up | Yeast superoxide | pCIP destab | H9c2 protect | V-ATPase pH | beta cell repl | Superoxide pick | DHE fluor count
Cc1c(C(=O)O)oc2ccc(S(=O)(=O)NC3CCCCCCC3)cc12 | i | 63* | -4 | -2 | -6 | -1 | 110 | 131
Cc1cccc([C@@H](NC(=O)OC(C)(C)C)C(=O)OC(C)(C)C)c1 | x | 62* | x | 3 | 0 | 2 | 102 | 91
COc1ccc(-n2nc3c(c2NC(=O)C(C)Oc2ccccc2)CS(=O)(=O)C3)cc1 (configuration not stated) | x | 54* | -18 | 5 | -6 | -1 | 117 | 114
COc1cc(/C=N/NC(=O)c2ccncc2)ccc1OC(C)=O | x | 104 | -3 | -3 | 2 | -1 | x | x
COc1cccc(C(N)c2nc(-c3csc4ccccc34)cs2)c1 (configuration not stated) | x | x | x | 0 | x | x | x | x
O=C(CNC(=O)c1ccccc1Cl)NCCc1cccs1 | x | 100 | x | 9 | 1 | 1 | x | x
C=CCc1ccccc1OCC(O)CN(CC)CC (configuration not stated) | i | 79 | -1 | 2 | 2 | -2 | x | x
Cc1csc(SCC(=O)NC2CCCCC2)n1 | i | 102 | -6 | 4 | -1 | -1 | x | x
Cc1cccc(N2CCN(C(=O)CC(NC(=O)c3ccccc3)c3ccccc3)CC2C)c1 (configuration not stated) | i | 54* | -10 | 3 | 2 | 0 | 84 | 91
O=C(Nc1ccccc1O)c1nc(Cl)ccc1Cl | i | 98 | -6 | -2 | -2 | -1 | x | x
C/C(=N\N=C\c1ccccc1)c1nnn(-c2nonc2N)c1C | i | 104 | -1 | -12 | -3 | 0 | x | x
CCOc1cccc(-c2nnc(SCC(=O)Nc3ccc(OC)c(OC)c3)n2N)c1 | i | 86 | 1 | -2 | -2 | -3 | 92 | 94
COc1cccc(NC(=O)CCS(=O)(=O)c2ccc(Br)cc2)c1 | x | 50* | 0 | -5 | 2 | -5 | 102 | 106
Cc1ccc(-c2nnc(Nc3ccccc3)c3ccccc23)cc1S(=O)(=O)NCC1CCCO1 (configuration not stated) | i | 85 | -11 | 29 | 0 | -4 | 98 | 102
Cn1ccnc1CC(O)(c1ccccc1)c1ccccc1 | x | 89 | -10 | 6 | -4 | 1 | x | x
COc1ccc(-n2nnnc2CNC(=O)c2ccc(S(=O)(=O)N3CCOCC3)cc2)cc1 | x | 60* | x | -3 | 2 | 1 | 107 | 114
Cc1cc(C)n(-c2nnc(NC34CC5CC(CC(C5)C3)C4)nn2)n1 | i | 64* | -15 | -10 | 0 | 0 | 87 | 98
Cc1ccc(C(=O)CSc2nc(N)cc(=O)[nH]2)cc1 | i | 97 | -11 | 2 | -3 | -4 | x | x
O=S(=O)(NCCn1ccc2ccccc21)c1ccccc1 | i | 65* | -22 | 0 | -1 | -7 | 110 | 107
